Consider 40 compounds from PubChem BioAssay (Tox21).

The structures appear in SMILES notation. “And” between values parts separate entries of the source, which are not always exact repeats. Equal entries are not always repeated. Inconclusive results are not listed. Entries that show only a call come without a potency. Some structures have more than one record in an assay (separate samples or runs), and their calls can disagree. The source made the active and inactive calls. Calls follow the shape of the dose curve; as a rule, active = well fitted cell-killing curve with a large enough effect in the repeat runs; inconclusive = weak or mixed curves, or effect the other way; inactive = flat fitted curve, though single readings scatter.
Potency is read from the fitted curve at half-maximal effect.

A short description of the assay: qHTS assay to identify small molecule agonists of the androgen receptor (AR) signaling pathway in the presence of an antagonist - cell viability counter screen (AID 1259379). Also: nearly all actives have a fitted effect of over 25% in size. The note with it: MDA-kb2 viability, CellTiter-Fluor, 16 h; series mostly up to 92.4 µM. The source says:
National Center for Advancing Translational Sciences [NCATS]
NIH Chemical Genomics Center [NCGC]
U.S. Environmental Protection Agency [EPA]
National Institutes of Environmental Health Sciences [NIEHS]
National Toxicology Program [NTP]
U.S. Food and Drug Administration [FDA]
Androgen receptor (AR) is an important member of nuclear receptor family. Its signaling plays a critical role in AR-dependent prostate cancer and other androgen related diseases. Considerable attention has been given in the past decades to develop methods to study and screen for the environmental chemicals that have the potential to interfere with metabolic homeostasis, reproduction, developmental and behavioral functions. Therefore AR binding assay for screening against androgen agonists and antagonists can be used to identify potential endocrine disruptors.
MDA-kb2 cells (from ATCC, deposited by Wilson et al.) are human breast carcinoma cells that were stably transfected with a luciferase reporter gene under control of the MMTV promoter that contains response elements for both androgen receptor (AR) and glucocorticoid receptor (GR). This particular screening for measuring luciferase reporter gene activity using MDA-kb2 cells against Tox21 10K library compounds is a confirmation study on agonist mode screening in the presence of AR-antagonist compound (Nilutamide) at 3.0uM final concentration. The cytotoxicity of the compounds was tested in parallel by measuring the cell viability using CellTiter-Fluor assay system (Promega, Madison, WI) in the same wells.
Tox21 Assay Protocol Summary:
MDA-kb2 cells (cells cultured without CO2) were dispensed at 3,000 cells/well in 4uL of culture medium into white wall/solid-bottom 1536-well plates (Corning Life Sciences, Corning, NY) using a Multidrop Combi (Thermo Fisher Scientific Inc., Waltham, MA) dispenser. The assay plates were incubated at 37C and 0% CO2 for 5hr. One uL of 3.0uM (final concentration) Nilutamide or assay buffer was added using two separate tips of Flying Reagent Dispenser (FRD, Aurora Discovery, San Diego, CA). Then 23nL of compounds dissolved in DMSO at 15 concentrations and positive controls were transferred to the assay plates using a Pintool station (Wako, San Diego, CA). The assay plates were incubated at 37C and 0% CO2 for 16 hr. After 15hr incubation at 37C, 1uL/well CellTiter-Fluor reagent (Promega Corporation) was added to each well of the assay plates using FRD. After 1hr incubation at 37C and 0% CO2, the fluorescence signal was measured using a ViewLux plate reader (PerkinElmer, Shelton, CT).
With `O=C(O)C1=NN(c2ccc(S(=O)(=O)O)cc2)C(=O)C1`, the Potency result was “inactive”.
`C[Si](C)(C)N[Si](C)(C)C`: the Potency result was “inactive”.
With `CCCCC(=O)O` the entry was “inactive”; with `Cc1ccc(Cl)cc1`, “inactive”; with `CC/C(C)=N/O`, “inactive”.
The entry for `Oc1ccc(Cc2ccccc2O)cc1` is “inactive”.
For the compound `c1cnc2c(c1)ccc1cccnc12`, the Potency was 15.5 µM (active) and 30.6 µM (active) and 21.7 µM (active).
In the case of `Cc1cc(CC(=O)O)n(C)c1C(=O)c1ccc(Cl)cc1`, the Potency entry is “inactive”.
The entry for `CCOC(=O)c1ccc(O)cc1` is “inactive”.
In the case of `COc1ccccc1[N+](=O)[O-]`, the Potency result was “inactive”.
With `O=C1O[C@H]([C@H](O)CO)C(O)=C1O` the entry was “inactive”; with `Cc1ccccc1Cl`, “inactive”.
The entry for `Nc1cccc(C(F)(F)F)c1` is “inactive”; for `CCCCCNCCCCC` it is “inactive”.
Consider `O=[N+]([O-])c1ccccc1C(F)(F)F`, for which the Potency result is “inactive”.
With `C[n+]1ccn(CCO)c1` the entry was “inactive”; with `C=C(C)CC(C)(C)C`, “inactive”; with `Cc1ccc(C(C)C)cc1`, “inactive”.
With `CC(C)(C)NC[C@H](O)COc1nsnc1N1CCOCC1` the entry was “inactive”; with `CCCCCC(C)=O`, “inactive”; with `CC[N+](CC)(CC(=O)Nc1c(C)cccc1C)Cc1ccccc1`, “inactive”.
With `CC(=O)OC(C)(C)C1CC=C(C)CC1` (stereo not given) the entry was “inactive”.
On to `CC(C)=CCC/C(C)=C/C=O`, for which the Potency result is “inactive”.
With `OC[C@H]1O[C@@H](Oc2ccc(O)cc2)[C@H](O)[C@@H](O)[C@@H]1O` the entry was “inactive”; with `CC(C)(CO)CO`, “inactive”.
The entry for `CN1Cc2c(N)cccc2C(c2ccccc2)C1` (stereo not given) is “inactive”; for `Cc1ccccc1C=O` it is “inactive”.
With `CN=C(NC#N)NCCSCc1nc[nH]c1C` the entry was “inactive”.
Take `CCCCCCC(=O)O`: the Potency entry is “inactive”.
With `O=Cc1ccc(CO)o1` the entry was “inactive”; with `Nc1nc(N)c2nc(-c3ccccc3)c(N)nc2n1`, “inactive”; with `OCc1ccc(Cl)cc1Cl`, “inactive”.
For the compound `Cc1cccc(C)c1[N+](=O)[O-]`, the Potency result is “inactive”.
The entry for `NC(=O)NC(N)=O` is “inactive”; for `O=[N+]([O-])c1cc(C(F)(F)F)ccc1Cl` it is “inactive”.
As to `Cc1cc(C)c(O)c(C)c1`, the Potency result is “inactive”.
For the compound `COCN(COC)c1nc(N(COC)COC)nc(N(COC)COC)n1`, the Potency entry was “inactive”.
With `Cc1ccncc1` the entry was “inactive”; with `CC(C)c1ccc(C(C)C)cc1`, “inactive”; with `O=c1c(O)c(-c2ccc(O)c(O)c2)oc2cc(O)cc(O)c12`, 48.6 µM (active) and inactive.
